According to PubChem BioAssay AID1520 (The Scripps Research Institute Molecular Screening Center, 2009):
The other results are listed elsewhere or left out. A number with no mark means an inactive call. Calls of active or inactive are those of the source.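 How the source made its calls: active means cell growth inhibition above the hit limit set in the earlier mutant JAK2 cell screen (cut at about 27% in these data); inactive means the rest.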

Test: growth loss in parental Ba/F3 cells – cell-based, murine pro-B, CellTiter-Glo luminescence, counter-screen for JAK2V617F inhibitor project (AID 1520);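 further: plate controls were DMSO-treated cells for no effect and JAK Inhibitor I control wells for full effect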
Conditions: Ba/F3 parental viability, at 5.6 µM, hits give high values, cells kept alive by added IL-3
For COc1ccc(OC)c(Nc2nc(-c3ccc(O)c(O)c3)cs2)c1, the inhibition was 72.9% (active).
For Cn1c(CCN2CCCCCC2)nc2cc(NC(=O)Nc3ccccc3)ccc21, the inhibition was -5%.
For CSCC(=O)N1CCCC(C(=O)c2cc(F)ccc2F)C1 (stereo not drawn), the inhibition was -3.79%.
Compound CCCc1nc2ccccc2c(=O)n1/N=C/c1ccc(O)c(O)c1 has an inhibition of 1.92%.
With O=c1oc2ccccc2cc1-c1cn(-c2ccccc2)c(=S)[nH]1 the inhibition was 50% (active).
For N#C/C=C\Oc1ccc(Cl)cc1N, the inhibition was -2.4%.
COc1cc(OC)c(C(=O)NC2CCCCCC2)cc1OC gave an inhibition of -5.51%.
With O=C(CCl)Nc1ccc(Sc2ccc(NC(=O)CCl)cc2)cc1 the inhibition was 47.3% (active).
In the case of CCn1c(/C=C/c2ccc([N+](=O)[O-])o2)nc2ccccc2c1=O, the inhibition is reported as 106% (active).
In the case of Cc1ccc(NC(=S)N(CCCN2CCC(C)CC2)Cc2ccco2)cc1, the inhibition is reported as 28.7% (active).
In the case of Cc1ccc(S(=O)(=O)C2(S(=O)(=O)c3ccc(C)cc3)CCCC2)cc1, the inhibition is reported as 32.1% (active).
Compound CCCn1c(NC(=O)C23CC4CC(CC(O)(C4)C2)C3)nc2ccccc21 has an inhibition of -7.65%.
Cc1cccc(NC(=O)c2ccc([N+](=O)[O-])o2)c1 showed an inhibition of 10.6%.
With COc1ccccc1N1CCN(Cc2ccc(OC)c3ccccc23)CC1 the inhibition was -5.1%.
In the case of COc1ccc(-c2csc(Nc3ccc(O)cc3)n2)cc1, the inhibition is reported as 63% (active).
With Oc1ccc(/C=N/Nc2ccc(C(F)(F)F)cn2)cc1O the inhibition was 76.2% (active).
For O=C(CCl)N(Cc1cccc([N+](=O)[O-])c1)c1cccc(Cl)c1, the inhibition was 87.5% (active).
CCC1CCCCN1CCCNC(=O)c1cc2c(Cl)nc3ccccc3c2s1 (stereo not drawn) showed an inhibition of 0.54%.
With c1ccc2c(c1)CSc1sccc1C2=C1CCNCC1 the inhibition was 0.77%.
For COc1ccc(Cc2nnc(N/N=C/c3ccccc3O)[nH]c2=O)cc1OC, the inhibition was 85.6% (active).
Compound CN(Cc1ccc2nsnc2c1)Cc1nc(Cc2cccc(F)c2)no1 has an inhibition of -7.97%.
For COc1cc(OC)cc(C(=O)N[C@H](C(=O)Nc2nc3ccccc3[nH]2)C(C)C)c1, the inhibition was 86% (active).
Compound Cc1ccc(C2=NN(C)c3nc4ccccc4n3C2)cc1 has an inhibition of -0.44%.
